Source: PubChem (National Center for Advancing Translational Sciences (NCATS))
The list is not random: actives were taken first. Their share in the collection is about 20%.
HCMV antiviral: blocks human cytomegalovirus replication; HFF cells, HCMV-luciferase reporter, 72 h; hits give low values; activity change, negative = inhibition, % at 57.5 µM; 4.5% of 410,000 active; AID 1259415; in the data active = activity change below about -60%; inconclusive = no clear call, values can overlap the other calls; inactive = above about -39%
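Screen run at 2 compound doses on HFFs infected with reporter HCMV, MOI 1 PFU/cell. Luciferase activity from cell lysates at 72 h post infection gave inhibition relative to buffer-only and Salinomycin wells.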
CHX counter: counter-screen hit for Shiga toxin inhibitors, cycloheximide. 12% of 300,000 active. max response, %. AID 2314. cell reporter, cycloheximide protein synthesis inhibition counterscreen; in the data active = max response mostly above about 13%, no sharp cut-off; inactive = mostly below about 14%; also: read at 38.3 µM for the half of the compounds with a filed dose
Pf growth 96h: inhibits malaria parasite growth, 96 h; P. falciparum luciferase reporter growth, 96 h; 6.9% of 320,000 active; AID 504834; Potency, µM (highest dose often 28.7 µM), hits mostly inhibitors
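Infected RBCs, 2% Hct / 0.05% parasitemia final; luciferase-reporter P. falciparum; cpd 96 h, 37 C, 5% CO2; luciferase detection reagent; luminescence.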
Pf growth 48h: inhibits P. falciparum growth in the first generation, 48 h; P. falciparum luciferase growth in erythrocytes, 48 h; Potency, µM (top dose mostly 28.7 µM), actives largely listed as inhibitors; 5.9% of 310,000 active
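Erythrocytes infected with P. falciparum carrying an integrated firefly luciferase reporter (2% hematocrit, 0.1% parasitemia final) were exposed to compounds in RPMI 1640 with 0.5% Albumax at 37 C, 5% CO2. Growth inhibition was scored as reduced luminescence.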
Shiga toxin inh: Shiga toxin inhibition; Vero cells, Shiga toxin protein synthesis inhibition reporter; inhibition, % at 38.7 µM; 9.2% of 290,000 active; in the data active = inhibition mostly above about 28%, no sharp cut-off; inactive = mostly below about 43%
Each line names hits and unclear results; the compound was inactive in the other large screens. Unless noted, calls follow the shape of the dose curve; as a rule, active = well fitted inhibition curve with a large enough effect; inconclusive = small, poorly fitted or top-dose-only effect, or another doubt; inactive = no such curve, though single readings can be large or run the other way.

OCCN1CCOCCOc2ccccc2OCCOCC1	none
COc1cccc(-c2cc3c(Nc4cccc(NS(C)(=O)=O)c4)nccc3n2C)c1	none (no result: CHX counter, Pf growth 96h, Pf growth 48h, Shiga toxin inh)
N=c1c(-c2nc3ccccc3[nH]2)cc(C(=O)c2cccs2)nn1-c1ccccc1	Pf growth 96h inconclusive, Pf growth 48h inconclusive (no result: HCMV antiviral)
CCN1CCN(C(=S)Nc2cccc(C(F)(F)F)c2)CC1	Pf growth 96h 9.3µM
CC(=O)Oc1cccc(C(=O)Nc2ccccc2C(=O)N2CCCC2)c1	none
Cc1ccc([C@H]2C[C@@H](O)[C@H](n3cc(COC(=O)c4ccccc4)nn3)CN2CC2CCCCC2)cc1	HCMV antiviral -89 (no result: CHX counter, Pf growth 96h, Pf growth 48h, Shiga toxin inh)
COc1ccc2c(c1)C(=O)CC(c1ccc3c(c1)OCCO3)O2 (centres undefined)	CHX counter 43, Shiga toxin inh 61
Cc1ccc(/C=N/NC(=O)CNC(=O)c2cccs2)cc1	CHX counter 15.1
Cc1cc(C)n(CC(O)Cn2ccc3ccccc32)n1 (centres undefined)	Pf growth 96h inconclusive (no result: Pf growth 48h)
COc1c(O)ccc(C2NC(=O)NC(C)=C2C(=O)Nc2ccccc2C)c1[N+](=O)[O-] (centres undefined)	HCMV antiviral -63, Pf growth 96h inconclusive
Cc1cccc(-n2cc(C(=O)O)c(=O)cc2C)c1	none
COC(=O)C1CCN(S(=O)(=O)c2ccc(OC)cc2)CC1	none (no result: Pf growth 48h)
COC(=O)[C@@]1(Cc2ccc(OC)cc2)[C@H]2c3cc(C(=O)N(C)C)n(CCc4ccc(OC)c(Br)c4)c3C[C@H]2CN1C(=O)c1ccccc1	Pf growth 96h 2.08µM, Pf growth 48h 2.08µM (no result: HCMV antiviral)
CC(C)(C)c1ccc(S(=O)(=O)N2CCC(c3nc4ccc(Cl)cc4[nH]3)CC2)cc1	Pf growth 48h 12µM
Cc1nc(-n2nc(C)c(Cc3ccccc3Cl)c2C)sc1C(=O)Nc1ccccc1F	none (no result: CHX counter, Pf growth 96h, Pf growth 48h, Shiga toxin inh)
CSc1nc2ccc(NC(=O)c3ccco3)cc2s1	CHX counter 35, Pf growth 96h inconclusive, Pf growth 48h inconclusive, Shiga toxin inh 57
O=C(Nc1ccccc1)N(C1=NCCCCS1)c1cccc2ccccc12	CHX counter 46
CN(Cc1ccc(OC(F)F)cc1)C(=O)c1ccc2c(=O)n3c(nc2c1)CCC3	Pf growth 96h inconclusive, Pf growth 48h inconclusive (no result: CHX counter, Shiga toxin inh)
CCCn1nnc(NC(=O)c2cccc(OCC)c2)n1	CHX counter 45, Shiga toxin inh 130 (no result: Pf growth 96h)
O[C@H]1C[C@H](c2ccccc2)N(Cc2cccs2)C[C@@H]1n1cc(-c2ccc(F)cc2)nn1	HCMV antiviral -64 (no result: CHX counter, Pf growth 96h, Pf growth 48h, Shiga toxin inh)
CC(=O)N(C1=C(N)C(=O)c2ccccc2C1=O)c1ccccc1	Pf growth 96h 9.3µM, Pf growth 48h inconclusive
COCC(C)n1c(C)cc(C(=O)CSc2nnc(-c3ccco3)o2)c1C (centres undefined)	none (no result: CHX counter, Pf growth 96h, Pf growth 48h, Shiga toxin inh)
COC(=O)c1cc(OC)c(OC)cc1NC(=O)c1cccc(OC)c1OC	HCMV antiviral inconclusive, Pf growth 48h inconclusive
CC1=NN(c2nc(-c3ccc(C)cc3)cs2)C(=O)C1N=Nc1cccc(C)c1 (centres undefined)	HCMV antiviral inconclusive, CHX counter 20.4, Pf growth 96h inconclusive
Cc1ccc(C)c(N2CCN(C(=O)c3ccc(Cl)c(NC4=NC5CS(=O)(=O)CC5S4)c3)CC2)c1 (centres undefined)	Pf growth 96h inconclusive, Pf growth 48h inconclusive
CC(C)c1ccc(NC(=O)C2C3C=CC4(O3)C2C(=O)N(CCCN2CCCCC2)C4C(=O)NC2CCCCC2)cc1 (centres undefined)	HCMV antiviral -77.2, Pf growth 48h inconclusive
COCCCNC(=O)Cn1c(=O)nc(-c2ccccc2)c2ccccc21	none (no result: CHX counter, Pf growth 96h, Pf growth 48h, Shiga toxin inh)
COc1cccc(C(=O)Nc2cc(NC(=O)c3cccs3)ccc2C)c1	HCMV antiviral -74.6, Pf growth 96h inconclusive
CCn1c(C)c(C(C)=O)c(N2CCC(C(N)=O)CC2)nc1=S	none
COc1ccc(Cl)cc1-n1c(C)ccc1C	none
CN(C1=C(NC(=O)c2ccc(Cl)cc2)C(=O)c2ccccc2C1=O)c1ccccc1	CHX counter 20, Pf growth 96h inconclusive, Pf growth 48h 1.9µM, Shiga toxin inh 50
Cn1c(=O)c2sccc2n2c(CCCC(=O)Nc3ccc(F)c(F)c3)nnc12	none (no result: CHX counter, Pf growth 96h, Pf growth 48h, Shiga toxin inh)
Oc1ccc2ccccc2c1C=NNc1ccccn1	HCMV antiviral -98 (no result: CHX counter, Pf growth 96h, Pf growth 48h, Shiga toxin inh)
O=[N+]([O-])c1cccc(/C=C/c2ccc3cccc(O)c3n2)c1	CHX counter 35, Pf growth 96h inconclusive, Shiga toxin inh 107
CC(=O)c1ccc(NC(=O)CSc2nnc(NC(=O)C3CC3)s2)cc1	Pf growth 96h inconclusive
Cc1ccc(Cn2c(=N)n(CC(=O)c3ccccc3)c3ccccc32)cc1	HCMV antiviral -83, Pf growth 48h inconclusive
Cc1ccc(OCc2cc(C(=O)N(C)Cc3cnn(-c4ccccc4C)c3)no2)cn1	CHX counter 20.0, Pf growth 96h inconclusive
CCc1c(-c2ccc(Br)cc2)ncn1Cc1cccc(-c2ccccc2)c1	none (no result: CHX counter, Pf growth 96h, Pf growth 48h, Shiga toxin inh)
Cc1nnc(CN(C)C(=O)c2cc(COc3ccc(C)c(C)c3)on2)o1	CHX counter 35.9, Pf growth 96h inconclusive
COc1ccc(C(=O)c2c(NC(C)=O)sc3c2CCN(C(=O)OC(C)(C)C)C3)cc1	HCMV antiviral inconclusive, Pf growth 96h 9.3µM, Pf growth 48h 8.3µM
CCOC(=O)C1CCCN(S(=O)(=O)c2ccc(Cl)nc2)C1 (centres undefined)	Pf growth 48h inconclusive (no result: CHX counter, Shiga toxin inh)
COC(=O)c1c(C)[nH]c(C)c1-c1ccccc1Cl	none
COc1ccc(NC(=O)NC(C)c2ccccc2)cc1 (centres undefined)	none
CCOC(=O)c1nc(C)n(-c2cc(Cl)ccc2Cl)n1	none
CC(Oc1ccc2ccccc2c1)C(=O)NNC(=O)Nc1ccccc1 (centres undefined)	Pf growth 96h inconclusive
O=C(Cn1c(=O)nc(-c2ccccc2)c2ccccc21)NCCCc1ccccc1	none (no result: CHX counter, Pf growth 96h, Pf growth 48h, Shiga toxin inh)
CCOCCCNC(=O)c1cn(CC)c2ccc(S(=O)(=O)N3CCOCC3)cc2c1=O	Pf growth 96h 10µM
CC(=O)Nc1cc(-c2ccc(C(=O)NC3CC3)cc2)cn2c(-c3cccc(C(F)(F)F)c3)cnc12	none (no result: CHX counter, Pf growth 96h, Pf growth 48h, Shiga toxin inh)
Cc1ccc(Cl)cc1N1CCN(C(=O)C2CCN(S(=O)(=O)c3cnc[nH]3)CC2)CC1	Pf growth 96h 2.62µM
O=c1[nH]cc(S(=O)(=O)N2CCOCC2)c(=O)[nH]1	none (no result: CHX counter, Shiga toxin inh)
